Measured values reported in PubChem BioAssay AID588343 (Broad Institute, 2011).
Screen size: about 1,200 compounds; about 650 (54%) were called active. Inconclusive results (about 5%) are left out.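 The calls were made as follows: active = signal-lowering curve whose fitted half-maximal concentration is at or below ten times the top valid dose tested; inconclusive = flat curve with 30 to 70% inhibition, or poor fit; inactive = signal increase, flat within 30%, or potency beyond limit.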 The set was probably picked from earlier hits. A selection follows. Results with a measured potency or affinity are listed apart.

Test: inhibitors of LMP1-driven NF-kB reporter, dose response, cell-based, HEK293, luciferase, cherry-pick (AID 588343);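 also: 0% = median of neutral control wells and -100% = MG132 positive control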
Conditions: HEK293 LMP1 TES2 NF-kB luciferase reporter, 16 h; series mostly up to 35 µM; activity change, negative = inhibition: at the top concentration

Activity change, negative = inhibition, inactive:
COc1cc(N)c(Cl)cc1C(=O)NC1CCN(Cc2ccccc2)CC1 47.7%, NC(=O)CC(NC(=O)c1ccccc1)c1ccc(NC2CCN(Cc3ccccc3)CC2)c([N+](=O)[O-])c1 (centres undefined) -11.4%, O=C(N/N=C(/CC(=O)c1cccs1)C(F)(F)F)c1ccc(O)cc1 2.98%, CN1CCN(CCOc2ccc(Cc3ccccc3)cc2)CC1 2.14%, Cn1c(=O)[nH]c(=O)c2c1nc(CN1CCOCC1)n2CCCc1ccccc1 16.2%, CCn1c2ccccc2c2cc(NC(=O)c3ccccc3-c3ccccc3C(=O)O)ccc21 10.4%, CS(=O)(=O)N(CC(=O)Nc1ccc(F)cc1F)C1CCCCC1 6.2%, O=[N+]([O-])c1ccc(/C=N/Nc2cc(Cl)nc(-c3ccccc3)n2)cc1 42.9%, COC(=O)C1=C(C)N(c2cc(C)cc(C)c2)/C(=C/c2ccc(O)cc2)C1=O -5.12%, COC(=O)c1ccc(/C=C(/NC(=O)c2ccccc2)C(=O)N2CCOCC2)cc1 10.5%, CC[C@H]1OC(=O)[C@H](C)[C@@H](O[C@H]2C[C@@](C)(OC)[C@@H](O)[C@H](C)O2)[C@H](C)[C@@H](O[C@@H]2O[C@H](C)C[C@H](N(C)C)[C@H]2O)[C@](C)(O)C[C@@H](C)C(=NOCOCCOC)[C@H](C)[C@@H](O)[C@]1(C)O 0.266%, Cc1nnc(NC(=O)CSc2nnc(Cc3cccn3C)n2CCc2ccccc2)s1 3.74%, Cc1ccnc(SCCn2c(N3CCN(c4ccccc4)CC3)nc3c2c(=O)[nH]c(=O)n3C)n1 -12.6%, CSc1nc(N)nc(SCC(=O)C23CC4CC(CC(C4)C2)C3)c1C#N 20.8%, O=C(O)/C=C/c1ccc(Cn2ccnc2)cc1 -7.19%, Oc1[nH]c2ccccc2c1N=Nc1c(F)c(F)c(Cl)c(F)c1F 23.3%, CC(C(=O)N=Nc1c(O)[nH]c2ccccc12)n1cnc2ccccc2c1=O (centres undefined) -8.31%, O=C(CCc1ccccc1Cl)N1CCN(S(=O)(=O)c2ccccc2)CC1 -13.7%, COc1ccc(-c2cnc(NCc3cc4c(cc3[N+](=O)[O-])OCO4)n2C)cc1 -18.9%, CC(C)c1nnc(NC(=O)c2ccc(N3C(=O)CCC3=O)cc2)s1 9.82%, COC(=O)C(NS(=O)(=O)c1ccc(N2CCCC2=O)cc1)c1ccccc1 (centres undefined) -4.56%, Cn1nc(-c2ccc(N3CCOCC3)c(NS(=O)(=O)c3ccccc3)c2)c2ccccc2c1=O -2.5%, COc1ccc(OC)c2c1sc(=NC(=O)c1ccco1)n2C 6.54%, CCCCCC(=O)N1C[C@@H](O)[C@H](n2cc(C3CC3)nn2)C[C@@H]1c1ccc(C)cc1 6.25%, COc1ccc(C(=O)CSc2nnc(Cc3ccccc3)o2)cc1 -7.07%, COc1ccc(S(=O)(=O)NC(CC(=O)NCc2ccco2)C(C)C)cc1 (centres undefined) -10.8%, CN1C(=O)C(CC(=O)NC2CCCCC2)SC1=Nc1ccccc1 (centres undefined) 2.02%, CCCc1cc(=O)[nH]c(SCC(=O)NC2CCCCC2)n1 0.752%, CCOCCCn1cnc2c3cc(F)ccc3n(C)c2c1=O 13.7%, CCOC(=O)N1CCC(n2c(=S)[nH]c3ccccc3c2=O)CC1 9.29%, COc1cc(Cl)cc(C(c2c(C(=O)O)[nH]c3ccccc23)c2c(C(=O)O)[nH]c3ccccc23)c1O -3.69%, COc1ccc(CCNC(=O)CSc2ccsc2[N+](=O)[O-])cc1OC 1.89%, COc1ccc(CCNC(=O)CSC(=O)c2ccccc2)cc1OC 12.9%, O=C(c1noc2c1CCCC2)N1CCCCC1 10.1%, COc1cc(/C=C(\C#N)c2ccccn2)ccc1OCc1ccccc1Cl 2.29%, CCN(CC(=O)Nc1ccc(NC(C)=O)cc1)C(=O)c1cccnc1Sc1ccc(C)c(C)c1 -7.7%, O=C(c1ccco1)N1CCN(S(=O)(=O)/C=C/c2ccccc2)CC1 -6.52%, COCCN1Cc2cccc(C(=O)N3CCN(c4cc(C)ccc4C)CC3)c2C1=O -8.16%, O=C(c1cccs1)N1CC=C(c2ccccc2)CC1 3.11%, CCOC(=O)c1ccc(NC(=O)CSc2nc(N3CCOCC3)nc(N3CCOCC3)n2)cc1 82.1%, Cn1cc(S(=O)(=O)N2CCN(C(=O)c3ccco3)CC2)c(=O)n(C)c1=O 7.15%, CCOC(=O)c1ccc(NC(=S)N2CCSC2c2ccc(OC)cc2)cc1 (centres undefined) 6.65%, COC(=O)C1=C(C)NC(C)=C(C(=O)OCC(C)C)C1c1ccccc1[N+](=O)[O-] (centres undefined) 18.9%, O=C(O)C1CC(=O)N(c2ccc(Br)cc2)C1 (centres undefined) -4.39%, CCCC(C)NC(C)C(=O)NC1CCCC1 (centres undefined) -5.6%, CCCCCCNC(=O)O[C@]12C[C@@H](C(=O)OC)[C@@H](C(=O)OC)C[C@@]1(O)CN(S(=O)(=O)c1ccc(C)cc1)C2 -2.65%, Cc1nc(N)nc(SCc2ccc([N+](=O)[O-])cc2)c1N -1.43%, Brc1cccc(-c2cnco2)c1 10.1%, CC(C)NCC(O)COc1cccc2ccccc12 (centres undefined) -3.16%, Cc1ccc(NC(=S)NCc2cccs2)cc1 -5.01%, Cc1ccc(CCNC(=O)Cc2ccc(NC3=NC4CS(=O)(=O)CC4S3)cc2)cc1 (centres undefined) -1.43%, CC1=CC(=NOC(=O)/C=C/c2ccccc2)C=C(C)C1=O 6.6%, CCC(=O)OC1c2ccccc2C(=O)N1Cc1ccccc1 (centres undefined) -7.48%, O=C1CC(c2ccccc2)Oc2ccccc21 (centres undefined) 3.68%, COc1ccccc1C1(CC(=O)O)CCOC(C)(C)C1 (centres undefined) -4.13%, O=C(Cn1cc(CNC(=O)C2CCCCC2)nn1)Nc1cc(C(F)(F)F)ccc1Cl -8.87%, COC(=O)c1[nH]c2ccc(C)cc2c1NC(=O)NC1CCCCC1 23.4%, O=C(NCCCN1CCCCC1)c1ccc2c(c1)NC(=O)c1ccccc1S2 37.7%, Cn1cc(CC(=O)NCCCN2CCCC2)c2ccccc21 6.09%, COc1ccc(S(=O)(=O)N2CCC(C(=O)NC3CC3)CC2)cc1OC -3.85%, CCCNC(=O)N1CCN(S(=O)(=O)c2ccc(C)c(C)c2)CC1 -10.3%, O=C(O)c1ccc(-n2cncn2)c([N+](=O)[O-])c1 15%, O=S(=O)(N/N=C/c1ccccc1F)c1ccccc1 -3.49%, CCSc1nc2ccc(OC)cc2cc1C#N 10.6%, O=[N+]([O-])c1cc(/C=N\O)ccc1Oc1ccc(F)cc1 9.78%, CCOC(=O)c1sc2nc(C)nc(NCc3ccccc3)c2c1C 32.4%, Cn1c(=O)c2ncn(CC(=O)O)c2n(C)c1=O -11.1%, COc1ccc(C(Nc2ccccn2)c2oc(CO)cc(=O)c2O)cc1 (centres undefined) -2.04%, Cc1ccc2c(c1)N(CC(=O)N1CCCC1)C(=O)c1cccnc1O2 2.23%, COc1ccc(S(=O)(=O)N2CCN(CC(=O)Nc3ccc(C)c(F)c3)CC2)cc1 -3.25%, O=C(NCc1ccccc1Cl)C1CCCN1S(=O)(=O)c1ccc(F)cc1 (centres undefined) -9.02%, CC1S/C(=C(\C#N)C(=O)NCc2ccco2)N(Cc2ccco2)C1=O (centres undefined) -4.58%, N=C1S/C(=C\c2ccccc2)C(=O)N1c1ccc(F)cc1 -6.59%, O=C1c2ccccc2C(Nc2cccnc2)N1Cc1ccccc1 (centres undefined) -7.37%, Cc1ccc(C2=C/C(=C\c3cccnc3)C(=O)O2)cc1 -11.9%, COc1ccc(NC(=O)C2CCCN(S(=O)(=O)c3cccc4nonc34)C2)c(OC)c1 (centres undefined) -11.2%, Cc1ccc(C)c(N2CCN(S(=O)(=O)c3ccc4c(c3)CCN4C(=O)CCC(=O)O)CC2)c1 -3.45%, O=C(N1CCOCC1)N1CCN(S(=O)(=O)c2ccc(Cl)cc2)C1 -7.57%, COc1ccc(/C=N/N=C/c2ccc(OC)c(OC)c2)cc1OC 9.12%, COc1ccc(/C=C\C(=O)NCc2ccc3c(c2)cc(C)n3C)cc1OC -4.59%, Cc1cc(C)c(S(=O)(=O)Nc2nnc(CC(C)C)s2)c(C)c1 6.39%, CC1(C)CC(NS(=O)(=O)c2ccc(F)cc2)CC(C)(C)N1 -4.19%, O=C(Nc1ccncc1)OCc1ccccc1 -5.3%, CN(C)CC(C)(C)CNS(=O)(=O)c1ccc(OC(F)(F)F)cc1 4.61%, COc1ccc(C(=O)N2CC(=O)Nc3ccccc32)cc1S(=O)(=O)N1CCCC1 15.1%, COc1ccc(NC(=O)COC(=O)/C=C/c2ccc(OC)c(S(=O)(=O)N3CCOCC3)c2)cc1 -2.68%, O=C(O)[C@@H]1[C@H]2C[C@H]3c4[nH]c5ccccc5c4CCN3C[C@@H]2CC[C@@H]1O -1.94%, CC(C)(C)C(=O)Nc1nnc(SCC(=O)Nc2ccc3c(c2)OCO3)s1 -4.9%, CCc1ccccc1N(CC(=O)NCc1ccco1)C(=O)c1snc(C(N)=O)c1N 0.513%, COC(=O)c1ccc(CSc2nc3c(c(=O)n2-c2ccc(C)cc2)SCC3)o1 21.4%, COc1ccc(-n2c(SCC(=O)Nc3ccc4c(c3)OCO4)nc3c(c2=O)SCC3)cc1 -8.49%, O=C(CN1CCN(S(=O)(=O)c2ccc(F)cc2)CC1)Nc1cccc(C(F)(F)F)c1 40.9%, Cc1cccc(C)c1NC(=O)CN(C)C(=O)c1ccc(-c2cccc(C(F)(F)F)c2)o1 -0.08%, O=C(Cn1ccc(C(F)(F)F)n1)Nc1cccc(S(=O)(=O)N2CCCCC2)c1 6.67%, NC(=O)N/N=C/c1ccc(N2CCOCC2)s1 -23.2%, Cc1ccc(-n2ccc(=O)c(C(=O)Nc3ccc(S(=O)(=O)N4CCOCC4)cc3)n2)cc1 -5.67%, O=C(NCCc1cn2ccccc2n1)C1CCCCC1 -4.95%, Cc1ccc(CNC(=O)C(=O)NCC2OCCN2S(=O)(=O)c2ccc(Cl)cc2)cc1 (centres undefined) -9.64%, CN(C)CCCC1(c2ccc(F)cc2)OCc2cc(C#N)ccc21 (centres undefined) -2.99%, CC(=O)O[C@]1(C(C)=O)CC[C@H]2[C@@H]3C=C(C)C4=CC(=O)CC[C@@H]4[C@H]3CC[C@@]21C 13.3%, CC(C)Oc1ccc(C2CC(=O)NC2=O)cc1 (centres undefined) -6.47%, COc1ccc(/C(CC2OC(=O)c3ccccc32)=N\NC(N)=O)cc1 (centres undefined) 11.8%, COc1cc(NC(=S)N2CCN(CCO)CC2)cc(OC)c1 -1.75%, Cc1ccc(/C=N/NC(=O)c2cc(-c3ccccc3)nc3ccccc23)o1 -0.376%
